Screens from PubChem BioAssay.
hcDAF12 agonist = activates DAF-12 receptor from parasite H. contortus; HEK293 hcDAF-12 lit1-tk-luc reporter, luminescence; 0% DMSO, 100% Δ7-dafachronic acid; activation, % at 6.8 µM; actives 1.4% (n = 370,000); AID 652067;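 active = activation above the mean of all tested compounds plus 3 SD, cut at about 5.5% in these data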
DAX1 inh-1 = blocks DAX1 repression of SF-1 activated StAR promoter; HEK293T StAR-luciferase reporter, SF-1/DAX-1 repression relief; actives 1.1% (n = 370,000); inhibition, % at 6.8 µM;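 active = inhibition above the mean over all tested compounds plus 3 SD, cut at about 3.6% in these data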;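 note: higher inhibition means more luminescence from relief of DAX-1 repression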
ssDAF12 agonist = S. stercoralis DAF-12 activation, primary screen; actives 1% (n = 370,000); AID 652126; HEK293 ssDAF-12/GRIP1 lit1-tk-luc reporter, luminescence; % of 3 µM dafachronic acid response; activation, % at 6.8 µM;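 active = activation above the mean over all tested compounds plus 3 SD, cut at about 0.9% in these data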
DAX1 inh-2 = NR0B1 (DAX1) inhibition. actives 0.99% (n = 340,000). HEK293 Gal4-DAX1 luciferase reporter, luminescence. P51843. inhibition, % at 6.75 µM. AID 504766;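 active = inhibition above the mean over all tested compounds plus 3 SD, cut at about 4.2% in these data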;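 note: inhibition shows as a rise in luminescence from relieved DAX1 repression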
Target sequence (P51843 207-470 limits assumed): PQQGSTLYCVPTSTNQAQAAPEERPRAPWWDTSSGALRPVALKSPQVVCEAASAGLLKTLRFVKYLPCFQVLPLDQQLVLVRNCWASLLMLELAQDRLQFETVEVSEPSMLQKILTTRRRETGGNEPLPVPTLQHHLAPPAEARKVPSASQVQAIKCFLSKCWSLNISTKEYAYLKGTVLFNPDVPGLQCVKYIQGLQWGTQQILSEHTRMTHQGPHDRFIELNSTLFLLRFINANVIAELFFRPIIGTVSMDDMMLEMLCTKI
SMARCA2 activ = activators of SMARCA2 function. activation, % at 9.1 µM. actives 1% (n = 370,000). MG213 cells, MMTV-luciferase reporter, dexamethasone, overnight; in the data active = activation above about 7.8%
hgDAF12 agonist = activates the H. glycines DAF-12 receptor ligand-binding domain | activation, % at 6.8 µM | actives 1.8% (n = 370,000) | HEK293 GAL4-hgDAF12 UAS-luciferase reporter, agonist luminescence; normalized to butyrate control | AID 687014;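 active = activation above a cutoff set at the mean of all screened compounds plus 3 SD, cut at about 10% in these data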
LXRb hcDAF ctr = activates human LXR-beta, counter-screen for hcDAF-12 agonists; shares compounds with hcDAF12 agonist; HEK293 Gal4-LXR tk-luc reporter, luminescence, 24 h; normalized: DMSO 0%, positive control 100%; activation, % at 6.8 µM; 3,400 tested, under 10 active;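 active = mean percent activation of the reporter above a cutoff set as the average over tested compounds plus their standard deviation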
Target sequence (P55055 whole entry, looked up, the tested form may be a part): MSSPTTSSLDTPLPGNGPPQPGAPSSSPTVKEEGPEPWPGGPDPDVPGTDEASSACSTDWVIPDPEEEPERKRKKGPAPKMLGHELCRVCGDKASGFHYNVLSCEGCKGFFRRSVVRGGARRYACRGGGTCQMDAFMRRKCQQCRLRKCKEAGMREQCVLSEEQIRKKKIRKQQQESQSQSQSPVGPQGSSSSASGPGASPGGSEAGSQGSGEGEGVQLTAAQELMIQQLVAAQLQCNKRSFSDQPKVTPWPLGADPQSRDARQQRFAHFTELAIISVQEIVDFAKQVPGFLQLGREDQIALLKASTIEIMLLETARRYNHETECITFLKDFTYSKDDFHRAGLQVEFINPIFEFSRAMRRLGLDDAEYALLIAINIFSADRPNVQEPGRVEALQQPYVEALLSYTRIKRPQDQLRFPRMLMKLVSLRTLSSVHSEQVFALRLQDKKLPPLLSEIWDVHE
hcDAF12 conf = confirmation of H. contortus DAF-12 agonists; shares compounds with hcDAF12 agonist; HEK293 hcDAF-12 lit1-tk-luc reporter, luminescence; % of Δ7-dafachronic acid response; activation, % at 6.8 µM; actives 61% (n = 3,400); AID 743032;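 active = mean activation across triplicate tests above the threshold derived from the earlier primary screen, cut at about 5.5% in these data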
hgDAF12 conf = hgDAF-12 agonism, confirmation assay; actives 80% (n = 3,300); HEK293 GAL4-hgDAF12 luciferase reporter, agonist mode; percent of butyrate response; shares compounds with hgDAF12 agonist; activation, % at 6.8 µM;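 active = mean activation over triplicate wells above the hit cutoff derived from the earlier primary screen, cut at about 11% in these data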
LXRb DAF12 ctr = counter-screen for DAF-12 agonists: agonists of human LXR-beta. shares compounds with hgDAF12 agonist. activation, % at 6.8 µM. HEK293 Gal4-LXR luciferase reporter, 24 h. 3,300 tested, under 10 active;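 active = mean activation of the triplicate above a set limit carried over from the primary screen, none filed active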
A number is an active result; 0 = inactive; - = no result given. A selection: hits, their analogues and other compounds. The true share with any hit is near 4.8%.

SMILES | hcDAF12 agonist | DAX1 inh-1 | ssDAF12 agonist | DAX1 inh-2 | SMARCA2 activ | hgDAF12 agonist | LXRb hcDAF ctr | hcDAF12 conf | hgDAF12 conf | LXRb DAF12 ctr
COc1ccc(C(=O)O/N=C(\N)c2ccccc2)cc1 | 8.7 | 0 | 1.9 | 0 | 0 | 14 | 0 | 6.7 | 18 | 0
COC(=O)CSc1nc2cc(OC)ccc2cc1C#N | 8.2 | 3.8 | 0 | 4.3 | 0 | 15 | 0 | 7.8 | 23 | 0
COC(=O)c1nn(-c2ccc(-c3ccccc3)cc2)cc1O | 8.3 | 0 | 0 | 0 | 0 | 14 | 0 | 8.2 | 18 | 0
Cc1nc(N)sc1N=Nc1ccc(Br)cc1 | 8.6 | 3.9 | 1.5 | 5.4 | 0 | 17 | 0 | 0 | 21 | 0
O=C(CS(=O)(=O)c1cn(CC(=O)N2CCCC2)c2ccccc12)Nc1ccccc1F | 0 | 0 | 0 | 0 | 0 | 0 | - | - | - | -
CCOc1ccc2oc(C(=O)Nc3ccc(N4CCOCC4)cc3)c(C)c2c1 | 0 | 0 | 0 | 0 | 0 | 0 | - | - | - | -
N#Cc1ccc(C(=O)Nc2ccc3ccccc3c2)cc1 | 7.9 | 0 | 0 | 0 | 0 | 20 | 0 | 0 | 22 | 0
Cc1ccc(N2C(=O)c3ccccc3NC2(C(=O)O)c2ccccc2)cc1Cl (stereo not given) | 9.9 | 0 | 0 | 4.8 | 0 | 19 | 0 | 0 | 12 | 0
Clc1nnc(N/N=C/c2ccccc2)c2ccccc12 | 7.3 | 0 | 1.2 | 0 | 0 | 0 | 0 | 11 | - | -
Cc1ccccc1-c1noc(-c2ccc(O)cc2)n1 | 6.9 | 0 | 0 | 0 | 0 | 18 | 0 | 0 | 16 | 0
CC(=O)c1ccc2noc(-c3ccc(Cl)cc3)c2c1 | 0 | 0 | 0 | 0 | 0 | 0 | - | - | - | -
Cc1cc(C(=O)COC(=O)c2ccc(O)cc2)c(C)n1CC(F)(F)F | 8.9 | 4.2 | 0 | 0 | 0 | 15 | 0 | 7.3 | 18 | 0
CC(=O)N1CCc2cc(S(=O)(=O)NCC(=O)NCc3ccc(F)cc3)ccc21 | 0 | 0 | 0 | 0 | 0 | 0 | - | - | - | -
Cc1cc(O)ccc1N/C=C/c1onc(C)c1[N+](=O)[O-] | 7.9 | 0 | 0.9 | 0 | 0 | 17 | 0 | 6.2 | 15 | 0
Cc1ccc2nc(-c3cc(N)cc(N)c3)oc2c1 | 0 | 0 | 0 | 0 | 0 | 0 | - | - | - | -
CCC(C(=O)O)N1C(=O)/C(=C/C(C)=C/c2ccccc2)SC1=S (stereo not given) | 0 | 0 | 0 | 0 | 0 | 0 | - | - | - | -
COc1cccc2nc3cc(C)c(C)cc3nc12 | 7.5 | 0 | 0 | 0 | 0 | 18 | 0 | 12 | 18 | 0
CCN(CC)S(=O)(=O)c1ccc(C)c(NC(=O)c2cc(C)oc2C)c1 | 0 | 0 | 0 | 0 | 0 | 0 | - | - | - | -
Cc1nc2nc(-c3cccs3)[nH]c2cc1Br | 8.9 | 0 | 1.0 | 0 | 0 | 23 | 0 | 8.3 | 22 | 0
Nc1c(C(=O)Nc2ccccc2)sc2ncc([N+](=O)[O-])cc12 | 0 | 0 | 0 | - | 0 | 0 | - | - | - | -
O=C(N/N=C/c1cn(-c2ccccc2)nc1-c1cc2ccccc2o1)c1ccncc1 | 6.8 | 0 | 2.0 | 0 | 0 | 19 | 0 | 0 | 15 | 0
Cc1ccc(C(=O)C[n+]2ccc3ccccc3c2)cc1 | 6.7 | 0 | 1.3 | 0 | 0 | 0 | 0 | 0 | - | -
O=C(NCCCN1CCOCC1)c1cc2nc(-c3ccco3)cc(C(F)(F)F)n2n1 | 0 | 0 | 0 | 0 | 0 | 0 | - | - | - | -
Cc1c(OC(=O)CNC(=O)OC(C)(C)C)ccc2c3c(c(=O)oc12)CCC3 | 0 | 0 | 0 | 0 | 0 | 0 | - | - | - | -
COC(=O)c1ccc2nc(-c3ccc(OC)c(OC)c3)c(CC3CCCCC3)n2c1 | 0 | 0 | 0 | - | 0 | 0 | - | - | - | -
SMILES | hcDAF12 agonist | DAX1 inh-1 | ssDAF12 agonist | DAX1 inh-2 | SMARCA2 activ | hgDAF12 agonist | LXRb hcDAF ctr | hcDAF12 conf | hgDAF12 conf | LXRb DAF12 ctr
COc1ccc2nc(NC(=O)Cc3cccs3)sc2c1 | 0 | 0 | 0 | 0 | 0 | 0 | - | - | - | -
O=C(COC(=O)c1ccc(F)cc1F)NC(=O)Nc1ccc2c(c1)OCCO2 | 0 | 0 | 0 | 0 | 0 | 0 | - | - | - | -
O=C(Nc1ccc2cn[nH]c2c1)c1ccccc1F | 7.8 | 3.9 | 0 | 0 | 0 | 14 | 0 | 0 | 16 | 0
O=C(NCc1ccncc1)c1ccc2nc(Cc3ccccc3F)oc2c1 | 0 | 0 | 0 | 0 | 0 | 0 | - | - | - | -
O=C(Nc1ccc(Cl)cc1)C1=Cc2ccccc2OC1 | 9.6 | 0 | 1.3 | 0 | 0 | 18 | 0 | 8.0 | 22 | 0
Cc1cc(=O)oc2cc(OC(C)C(=O)NCC3CCC(C(=O)O)CC3)c(Cl)cc12 (stereo not given) | 0 | 0 | 0 | 0 | 0 | 0 | - | - | - | -
Cc1ccc(C(=O)NCCc2cccs2)cc1 | 0 | 0 | 0 | 0 | 0 | 0 | - | - | - | -
O=C(Nc1ccc(Br)cc1)c1cc2ccccn2n1 | 6.9 | 0 | 0 | 0 | 0 | 13 | 0 | 0 | - | -
CCOc1ncccc1C(=O)Nc1nc(SC)ns1 | 6.9 | 0 | 0 | 0 | 0 | 14 | 0 | 6.1 | 11 | 0
O=C(CSC1=NS(=O)(=O)c2cc(Cl)ccc2N1)NCc1ccccc1 | 7.0 | 0 | 0 | 0 | 0 | 0 | 0 | 0 | - | -
CCOC(=O)NC(=O)C(=CNc1cccc(C)c1)C(=O)NC(=O)OCC | 0 | 0 | 0 | 0 | 0 | 0 | - | - | - | -
COc1ccccc1-c1nnc(SCC(=O)N2CCOCC2)o1 | 10.2 | 0 | 1.1 | 0 | 0 | 0 | 0 | 11.1 | - | -
COc1ccccc1-c1nnc(SC)n1C | 0 | 0 | 0 | 0 | 0 | 0 | - | - | - | -
COc1cc(Cl)ccc1OCc1cc(C(=O)N2CCN(C3CCCCC3)CC2)no1 | 0 | 0 | 0 | 0 | 0 | 0 | - | - | - | -
Cc1ccc(NC(=O)c2ccc(Cl)cc2Cl)cc1O | 9.6 | 0 | 1.9 | 7.7 | 0 | 17 | 0 | 6.2 | 15 | 0
CN(C(=O)c1ccc(F)cc1)c1ccccc1C(=O)NCc1ccccc1 | 0 | 0 | 0 | 0 | 0 | 0 | - | - | - | -
CC(C)CCNC(=O)C(c1ccco1)N(Cc1ccc(F)cc1)C(=O)c1snc(C(N)=O)c1N (stereo not given) | 0 | 0 | 0 | 0 | 0 | 0 | - | - | - | -
CCCCNC(=O)C1(C)CCN1C(=O)Cc1ccc(OC)cc1 (stereo not given) | 0 | 0 | 0 | - | 0 | 0 | - | - | - | -
CC1(C)c2ccccc2C(=O)c2ccccc21 | 0 | 0 | 0 | 0 | 0 | 0 | - | - | - | -
Cc1ccc2cn[nH]c2c1N | 6.9 | 0 | 0 | 0 | 0 | 0 | 0 | 0 | - | -
COc1ccc2cc(C#N)c(SCC(=O)N3CCCC3)nc2c1 | 0 | 0 | 0 | 0 | 0 | 0 | - | - | - | -
